Shown are actives, neighbours in structure and some others; about 3% of the full set was active somewhere.
SENP8 block-1 = SENP8 protease inhibition; Q96LD8; purified SENP8, Z-RLRGG-aminoluciferin cleavage, luminescence; inhibition, % at 10 µM; actives 1.2% (n = 330,000); in the data active = inhibition above about 50%
PPC-1+TRAIL kill = kills PPC-1 cancer cells in the presence of TRAIL. PPC-1 cells + TRAIL, ATPLite viability luminescence. cell killing (% activity), % at 4 µM or 5 µM. actives 0.41% (n = 220,000). AID 1443;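 active = cell killing above 50% in the first pass at 4 µM, then a duplicate retest at 5 µM averaging 50% or more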
SENP8 block-2 = inhibitors of human SENP8 protease; Q96LD8; recombinant SENP8, Nedd8 substrate fluorescence; inhibition, % at 20 µM; actives 0.64% (n = 360,000); in the data active = inhibition mostly above about 40%, no sharp cut-off; inactive = mostly below about 27%
SENP6 inh = inhibitors of human SENP6 protease | Q9GZR1 | Recombinant SENP6 catalytic domain, aminoluciferin luminescence | inhibition, % at 10 µM | actives 1.8% (n = 330,000);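 active = inhibition above about 50% at the single tested dose, limit read from the data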
SENP7 inh = SENP7 protease inhibition. recombinant SENP7, Z-RLRGG-aminoluciferin luminescence, 40 min. inhibition, % at 5 µM. actives 1.5% (n = 330,000);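 active = inhibition above about 50% at the single test dose, limit read from the data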
Target sequence (Q9BQF6 706-1050 limits assumed): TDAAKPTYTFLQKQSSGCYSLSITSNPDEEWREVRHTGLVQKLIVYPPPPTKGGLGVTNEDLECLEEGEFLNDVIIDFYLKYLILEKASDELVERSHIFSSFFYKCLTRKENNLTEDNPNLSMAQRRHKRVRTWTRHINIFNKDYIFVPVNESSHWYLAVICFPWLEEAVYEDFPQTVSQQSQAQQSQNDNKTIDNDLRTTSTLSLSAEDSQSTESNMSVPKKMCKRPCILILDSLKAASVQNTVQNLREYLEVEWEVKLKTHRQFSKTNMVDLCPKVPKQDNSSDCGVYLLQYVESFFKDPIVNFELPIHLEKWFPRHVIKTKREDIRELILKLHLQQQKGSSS
C8 TRAIL sens = caspase-8 TRAIL sensitization. NB7+C8 cells + TRAIL, ATPlite viability luminescence. inhibition (viability loss, TRAIL sensitization), % at 10 µM. actives 1% (n = 360,000). AID 624354;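 active = compounds causing at least 50% loss of cell viability in the single-dose screen, relative to plate controls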
SENP8 conf = confirmation of human SENP8 protease inhibitors; shares compounds with SENP7 inh; Recombinant SENP8, Z-RLRGG-aminoluciferin luminescence, 60 min; inhibition, % at 12.5 µM; actives 40% (n = 6,200); AID 488912;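 active = mean inhibition across replicates above about 50%, limit read from the data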
SENP6 confirm = confirmation of human SENP6 protease inhibitors; shares compounds with SENP7 inh; recombinant SENP6, Z-RLRGG-aminoluciferin luminescence; inhibition, % at 12.5 µM; actives 58% (n = 6,200); AID 488915
SENP7 conf = human SENP7 inhibition, confirmed | shares compounds with SENP7 inh | recombinant SENP7, Z-RLRGG-aminoluciferin luminescence, 40 min | inhibition, % at 12.5 µM | actives 69% (n = 6,200)
Casp3 select = selectivity test for SENP inhibitors: human caspase-3 inhibition. shares compounds with SENP7 inh. inhibition, % at 12.5 µM. purified caspase-3, Z-DEVD-aminoluciferin luminescence, 60 min. actives 60% (n = 6,200);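 active = mean inhibition above about 50%, limit read from the data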
Target sequence (P42574 28-227 limits assumed): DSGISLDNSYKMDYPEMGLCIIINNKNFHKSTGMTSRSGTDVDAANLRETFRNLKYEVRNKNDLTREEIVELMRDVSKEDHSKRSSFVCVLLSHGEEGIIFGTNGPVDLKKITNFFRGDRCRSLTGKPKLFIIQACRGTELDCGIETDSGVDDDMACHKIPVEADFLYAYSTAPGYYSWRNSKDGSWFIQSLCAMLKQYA
SENP luc ctr = interferes with luciferase luminescence in SENP counter-screen; shares compounds with SENP7 inh; Pre-incubated SENP8/Z-RLRGG-aminoluciferin, luciferase luminescence interference; inhibition, % at 12.5 µM; actives 39% (n = 6,200); AID 488919;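 active = mean inhibition above about 50% when retested at one dose, limit read from the data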
A number is an active result; - = inactive; . = no result shown; ! = not active in a repeat.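 Rule for the calls, unless noted: active = mean inhibition above about 50% in the one-dose retest (limit read from the data); inactive = the rest.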

SMILES	SENP8 block-1	PPC-1+TRAIL kill	SENP8 block-2	SENP6 inh	SENP7 inh	C8 TRAIL sens	SENP8 conf	SENP6 confirm	SENP7 conf	Casp3 select	SENP luc ctr
COC(=O)/N=C(/Cc1ccc(OC)cc1)c1ccc(OC)cc1	92	.	-	96	94	-	97	97	102	96	90
COc1ccccc1/C=C1/C(=O)N(c2ccccc2)N=C1C	-	.	-	-	60	-	-	-	-	-	-
O=C1NC(=O)/C(=C/c2ccc(-c3cccc([N+](=O)[O-])c3)o2)S1	66	.	-	86	55	-	78	60	-	-	-
Cn1c(COc2ccc(F)cc2)nc2ccccc21	-	.	-	62	61	-	60	58	83	76	64
O=C(O)C1CCN(S(=O)(=O)c2ccc(Cl)s2)CC1	-	.	-	-	-	-	.	.	.	.	.
Cc1ccc(NS(=O)(=O)c2c(C)ccc3nsnc23)c([N+](=O)[O-])c1	-	.	-	-	-	-	.	.	.	.	.
Cc1[nH][nH]c(=O)c1C(c1ccc(-c2ccc(Cl)cc2Cl)o1)c1c(C)[nH][nH]c1=O	.	-	.	.	.	.	.	.	.	.	.
C(=N\Nc1nc2ccccc2s1)/c1ccco1	83	-	-	93	90	-	82	82	97	83	72
CC1=CCC(COC(=O)Nc2ccccc2)CC1 (stereo unspecified)	80	-	-	82	89	-	86	90	99	75	81
CCC(=O)Nc1cccc(-c2nnc(-c3cccc(NC(=O)CC)c3)o2)c1	-	-	-	-	-	-	.	.	.	.	.
CCOc1ccccc1NC(=O)COC(=O)C1COc2ccccc2O1 (stereo unspecified)	.	.	-	.	.	-	.	.	.	.	.
COc1ccccc1CCNC(=O)C(=O)Nc1cc2c3c(c1)CC(=O)N3CCC2	-	.	-	-	-	-	.	.	.	.	.
CC1(Br)C(Sc2ccccc2[N+](=O)[O-])=Nc2ccccc21 (stereo unspecified)	.	.	-	.	.	-	.	.	.	.	.
COC(=O)c1cn(Cc2cc(OC)ccc2OC)cc(F)c1=O	-	.	-	-	-	-	.	.	.	.	.
O=C(Nc1ccccc1)Nc1nc(-c2ccccc2)cs1	-	-	-	-	-	-	.	.	.	.	.
CCOC(=O)c1c(N)sc(C(=O)Nc2ccccc2)c1C	73	-	-	84	85	63	-	81	97	84	83
O=C1Nc2cc(C(=O)NCCCN3CCCC3)ccc2S/C1=C\c1ccccc1	-	.	-	-	-	-	.	.	.	.	.
Fc1ccc(-c2nc3n(n2)Cc2ccccc2-3)cc1	95	-	-	100	99	57	93	98	102	98	64
Cc1ccsc1/C=N/N=C/c1sccc1C	95	.	-	-	98	-	-	98	103	86	87
COc1cc2c(C#N)c(N3CCCC3)nc(N)c2c(N)n1	88	-	-	95	73!	-	-	62	-	-	-
COc1cc(/C=C/c2ccc3cccc(O)c3n2)cc(Cl)c1OC	-	.	-	58	55	-	-	-	-	-	-
COc1ccc(OC(=O)c2cccc(S(=O)(=O)N3CC(C)OC(C)C3)c2)cc1 (stereo unspecified)	-	.	-	-	-	-	.	.	.	.	.
COc1ccccc1C1=NC(c2ccc(F)cc2)N=C1C (stereo unspecified)	-	-	-	-	-	-	.	.	.	.	.
O=C(O)c1ccc(-c2noc(-c3cccc(C(F)(F)F)c3)n2)cc1	-	.	-	58	-	-	54	56	80	56	54
CCCOc1cccc(C(=O)Nc2cccc(NC(=O)c3ccco3)c2)c1	-	-	-	-	-	-	.	.	.	.	.
SMILES	SENP8 block-1	PPC-1+TRAIL kill	SENP8 block-2	SENP6 inh	SENP7 inh	C8 TRAIL sens	SENP8 conf	SENP6 confirm	SENP7 conf	Casp3 select	SENP luc ctr
CCCCSC(=O)Nc1ccccc1	52	-	-	80	71	-	-	73	90	65	55
COc1cc(NC(=O)CSc2nc(=O)n(CCN3CCOCC3)c3c2CCCC3)cc(OC)c1	-	.	-	-	-	-	.	.	.	.	.
CCC(C)N(C(=O)CSc1nc2ccc(OC)cc2[nH]1)C1CCS(=O)(=O)C1 (stereo unspecified)	-	.	-	-	-	-	.	.	.	.	.
Cc1ccccc1OCc1nc2ccccc2n1C	79	.	-	-	72	-	-	80	96	86	82
COc1ccc(NC(=O)C2(C)CCN2C(=O)C(C)C)cc1F (stereo unspecified)	.	.	-	.	.	-	.	.	.	.	.
Cc1cc2nc(N)sc2cc1C	65	-	-	-	70	-	75	74	92	84	73
COc1ccc(Cn2c(O)c(C=Nc3ccc(O)cc3)c3ccccc3c2=O)cc1	-	-	-	66.9	-	-	-	-	-	-	-
CCCc1nc(-c2ccc(-c3ccc(F)cc3)cc2)no1	-	-	-	51.5	57.1	-	-	-	-	-	-
CCCCCc1cc(=O)oc2c(C(CCN3CCCCC3)c3ccc(OC)cc3)c(OC)cc(OC)c12 (stereo unspecified)	-	-	-	-	-	-	.	.	.	.	.
O=C(N/N=C\c1ccc2c(c1)OCO2)c1ccco1	64	-	-	69	72	-	68	67	91	90	68
Cc1cc(C)nc(NC(=O)c2cccs2)n1	-	-	-	-	-	-	.	.	.	.	.
CC(=O)NC(c1ccc(F)c(F)c1)c1nc(-c2ccncc2)cs1 (stereo unspecified)	.	.	-	.	.	-	.	.	.	.	.
CN(C(=O)COC(=O)c1ccccc1NCc1ccco1)c1c(N)n(Cc2ccccc2)c(=O)[nH]c1=O	-	.	-	-	-	-	.	.	.	.	.
COc1cc(CC(=O)N2CCN(S(=O)(=O)c3ccc(C(C)C)cc3)CC2)cc(OC)c1OC	.	.	-	.	.	-	.	.	.	.	.
COc1ccc(C(c2c(C)[nH][nH]c2=O)c2c(C)[nH][nH]c2=O)cc1Br	-	.	-	-	-	-	.	.	.	.	.
CC(=O)N1c2ccc(S(=O)(=O)NCC3CCC(C(=O)NCc4ccco4)CC3)cc2CC1C (stereo unspecified)	-	.	-	-	-	-	.	.	.	.	.
COc1ccc(Nc2nc(N)c([N+](=O)[O-])c(N3CCOCC3)n2)cc1	-	-	-	-	-	-	.	.	.	.	.
O=C(Nc1ccc(NC(=O)C2CC2)cn1)c1ccccc1	-	.	-	65	-	50	55	53	77	84	-
CCCN(CC1CCCO1)C(=O)CCc1nnc(CCc2ccc(OC)cc2)o1 (stereo unspecified)	-	.	-	-	-	-	.	.	.	.	.
